This note sets out measurements from PubChem BioAssay (Tox21).

Several values for one entry are separate records, joined by “and”; a condition that tells them apart may be missing. Equal entries are not always repeated. Results filed as inconclusive are left out. Some compounds were tested as several samples or in several runs, with calls that do not always agree. Activity calls are given as the source filed them. Unless noted, calls come from the whole dose curve; as a rule, active = well fitted curve in the direction sought with a large enough effect in the repeat runs; inconclusive = weak or mixed curves; inactive = no such curve, though single readings can be large; an effect the other way counts as inactive or inconclusive.

Assay [1] is described as follows: qHTS assay to identify aromatase inhibitors - cell viability counter screen (AID 743084).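 Note: cells stimulated with testosterone during compound exposure; nearly all actives have a fitted effect of over 55% in size.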
The target of assay [2] is Aryl hydrocarbon receptor (Homo sapiens) (UniProt P35869). In words: qHTS assay to identify small molecule that activate the aryl hydrocarbon receptor (AhR) signaling pathway (AID 743085).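 Note: HG2L7.5c1 human HepG2 liver cells with stably integrated DRE-driven firefly reporter; series mostly up to about 70 µM; nearly all actives have a fitted effect of over 15% in size.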 Put shortly: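 Steps: seed HepG2-AhR-luc cells; allow 5 h at 37C; pin-transfer test compound or vehicle; incubate 24 h at 37C; add viability dye (30 min, 37C) and read fluorescence; add luciferase substrate (30 min, RT) and read luminescence.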
Aryl hydrocarbon receptor (Homo sapiens), sequence (P35869 whole entry, looked up): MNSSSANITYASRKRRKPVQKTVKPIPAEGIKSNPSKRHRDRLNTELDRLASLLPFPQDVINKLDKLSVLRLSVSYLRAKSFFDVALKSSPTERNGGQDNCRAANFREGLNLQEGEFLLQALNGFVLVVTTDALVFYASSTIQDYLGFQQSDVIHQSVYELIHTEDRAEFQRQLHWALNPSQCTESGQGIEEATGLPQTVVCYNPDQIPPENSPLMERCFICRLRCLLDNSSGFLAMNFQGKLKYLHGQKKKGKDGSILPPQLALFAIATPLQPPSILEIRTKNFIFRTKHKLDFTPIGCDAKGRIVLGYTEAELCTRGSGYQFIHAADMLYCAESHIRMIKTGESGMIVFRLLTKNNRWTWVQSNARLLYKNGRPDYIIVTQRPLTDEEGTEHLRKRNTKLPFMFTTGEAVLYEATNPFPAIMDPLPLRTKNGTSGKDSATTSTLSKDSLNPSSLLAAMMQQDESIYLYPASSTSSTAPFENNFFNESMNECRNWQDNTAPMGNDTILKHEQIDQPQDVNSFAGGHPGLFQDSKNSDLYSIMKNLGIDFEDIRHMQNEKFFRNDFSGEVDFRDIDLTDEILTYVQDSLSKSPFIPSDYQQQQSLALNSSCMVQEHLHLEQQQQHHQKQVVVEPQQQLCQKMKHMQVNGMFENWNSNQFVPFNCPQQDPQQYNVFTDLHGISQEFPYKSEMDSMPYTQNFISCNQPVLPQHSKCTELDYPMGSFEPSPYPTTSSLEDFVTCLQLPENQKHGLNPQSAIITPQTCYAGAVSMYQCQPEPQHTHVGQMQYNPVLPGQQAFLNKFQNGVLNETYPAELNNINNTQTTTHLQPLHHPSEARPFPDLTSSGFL

The nature of assay [3]: qHTS assay to identify small molecule that activate the aryl hydrocarbon receptor (AhR) signaling pathway - cell viability counter screen (AID 743086).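 Note: HepG2 liver cells carrying the AhR DRE luciferase reporter; series mostly up to about 70 µM; nearly all actives have a fitted effect of over 45% in size.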 Put shortly:
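Cytotoxicity counter screen: CellTiter-Fluor signal (30 min, 37 C) in 4000 HepG2 cells/well carrying the DRE-luciferase reporter, following 24 h compound exposure at 37 C.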
(Quantitative high-throughput screening tests each substance at several concentrations.)

Assay [4] deals with Peroxisome proliferator-activated receptor gamma (Homo sapiens) (UniProt P37231). Description: qHTS assay to identify small molecule agonists of the peroxisome proliferator-activated receptor gamma (PPARg) signaling pathway (AID 743094; active = well fitted activation curve with a large enough effect in the signal ratio in the repeat runs, not every such curve was filed as active; the % refers to the signal ratio). Put shortly: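 Beta-lactamase FRET fluorescence was the read-out after a 1 h room-temperature substrate step, following 17 h compound treatment at 37C of HEK293H cells expressing a UAS-driven bla reporter responsive to PPARg.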
Peroxisome proliferator-activated receptor gamma (Homo sapiens), sequence (P37231 whole entry, looked up): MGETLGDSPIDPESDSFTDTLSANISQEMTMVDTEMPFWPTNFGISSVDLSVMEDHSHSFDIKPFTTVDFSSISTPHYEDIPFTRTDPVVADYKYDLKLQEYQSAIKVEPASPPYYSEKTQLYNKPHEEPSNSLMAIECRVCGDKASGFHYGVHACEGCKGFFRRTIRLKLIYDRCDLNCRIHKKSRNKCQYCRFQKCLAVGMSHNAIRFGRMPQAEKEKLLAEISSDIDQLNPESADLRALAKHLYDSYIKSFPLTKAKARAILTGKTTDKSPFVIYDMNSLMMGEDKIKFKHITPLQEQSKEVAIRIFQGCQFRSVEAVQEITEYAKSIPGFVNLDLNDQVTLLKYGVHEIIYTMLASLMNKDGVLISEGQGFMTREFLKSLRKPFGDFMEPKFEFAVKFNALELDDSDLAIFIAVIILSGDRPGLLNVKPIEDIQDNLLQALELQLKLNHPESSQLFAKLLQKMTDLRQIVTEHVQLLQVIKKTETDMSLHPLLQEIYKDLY

Assay [5] has the same target. In words: qHTS assay to identify small molecule antagonists of the peroxisome proliferator-activated receptor gamma (PPARg) signaling pathway (AID 743191; calls by dose curve; note: series mostly up to about 63 µM; nearly all actives have a fitted effect of over 30% in size). Put shortly: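 Beta-lactamase reporter under UAS control in HEK293H PPARg-bla cells; compound treatment 17 h at 37C. Read-out: fluorescence intensity after 1 h room-temperature incubation with LiveBLAzer B/G FRET substrate.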

A short description of assay [6]: qHTS assay to identify small molecule antagonists of the peroxisome proliferator-activated receptor gamma (PPARg) signaling pathway - cell viability counter screen (AID 743194). Note: nearly all actives have a fitted effect of over 55% in size. In a few lines:
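Viability was measured as CellTiter-Glo luminescence in GeneBLAzer PPARg UAS-bla HEK293H cells. These cells had been exposed 17 h at 37 C to compounds together with rosiglitazone at 50 nM final, with the beta-lactamase readout taken in the same wells.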

Assay [7] in a line: qHTS assay for small molecule agonists of the antioxidant response element (ARE) signaling pathway (AID 743202; active = well fitted activation curve with a large enough effect in the signal ratio in the repeat runs, not every such curve was filed as active; the % refers to the signal ratio). In a few lines:
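Quantitative high-throughput format in HepG2 cells bearing an integrated ARE-beta-lactamase reporter. Compound exposure lasted 16 h at 37 C, and fluorescence was read 2 h after adding LiveBLAzer B/G substrate at room temperature.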

Assay [8] is described as follows: qHTS assay for small molecule agonists of the antioxidant response element (ARE) signaling pathway - cell viability counter screen (AID 743203; calls by dose curve; note: nearly all actives have a fitted effect of over 55% in size). Put shortly: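 HepG2 cells carrying ARE-driven beta-lactamase; 2,000 cells/well; 5 hrs plating; compound pinned from DMSO; 16 hrs 37C/5% CO2; CellTiter-Glo added; 30 min RT; luminescence.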
Assay [9] is described as follows: qHTS assay for small molecule activators of the heat shock response signaling pathway - cell viability counter screen (AID 743209). Note: nearly all actives have a fitted effect of over 50% in size. In a few lines:
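Luminescence from CellTiter-Glo, added after the beta-lactamase FRET read, gave the viability signal. Cells were HSE-bla HeLa treated with DMSO-dissolved compounds for 5 h at 37 C following overnight plating.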

A short description of assay [10]: qHTS assay for small molecule activators of the heat shock response signaling pathway (AID 743210; active = well fitted activation curve with a large enough effect in the signal ratio in the repeat runs, with a control signal flat, not every such curve was filed as active; the % refers to the signal ratio;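 note: HeLa cells with beta-lactamase reporter driven by heat shock elements; series mostly up to about 63 µM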). Put shortly:
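HeLa HSE-bla cells, overnight plating; cpd in DMSO 5 h, 37 C; LiveBLAzer B/G FRET substrate 2.5 h RT; fluorescence intensity read.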

Assay [11] can be described thus: qHTS assay to identify small molecule agonists of the peroxisome proliferator-activated receptor delta (PPARd) signaling pathway - cell viability counter screen (AID 743211). Note: nearly all actives have a fitted effect of over 55% in size. In a few lines:
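Viability of GeneBLAzer PPARd UAS-bla HEK293H cells was assessed after 17 h compound incubation at 37C, using CellTiter-Glo reagent added after the reporter read and luminescence recorded 30 min later.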

The target of assay [12] is Peroxisome proliferator-activated receptor delta (Homo sapiens) (UniProt Q03181). Description: qHTS assay to identify small molecule agonists of the peroxisome proliferator-activated receptor delta (PPARd) signaling pathway (AID 743212; calls by dose curve). In a few lines:
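HEK293H PPARd-bla cells; 5 h preincubation 37 C/5% CO2; compound (DMSO) 37 C; LiveBLAzer B/G FRET substrate 2 h RT; fluorescence intensity.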

Assay [13] is described as follows: qHTS assay to identify small molecule antagonists of the peroxisome proliferator-activated receptor delta (PPARd) signaling pathway - cell viability counter screen (AID 743213). Note: nearly all actives have a fitted effect of over 50% in size. Put shortly:
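Luminescence from CellTiter-Glo, added after the bla read and incubated 30 min at room temperature, gives viability of HEK293H PPARd-bla cells exposed to compounds for 17 h at 37 C with 300 nM L165041.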

Assay [14] has as its target Peroxisome proliferator-activated receptor delta (Homo sapiens) (UniProt Q03181). Description: qHTS assay to identify small molecule antagonists of the peroxisome proliferator-activated receptor delta (PPARd) signaling pathway (AID 743215; active = well fitted inhibition curve with a large enough effect in the signal ratio in the repeat runs, not every such curve was filed as active; the % refers to the signal ratio;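 note: cells stimulated with agonist L165041 at 300 nM final during compound exposure; series mostly up to about 62 µM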). In a few lines:
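Read-out is beta-lactamase FRET fluorescence, measured 2 h after substrate addition at room temperature. Beforehand, UAS-bla HEK293H cells carrying the PPARd reporter were exposed to compounds with L165041 at 300 nM final for 17 h at 37 C.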

Assay [15] addresses Bile acid receptor (Homo sapiens) (UniProt Q96RI1). Description: qHTS assay to identify small molecule antagonists of the farnesoid-X-receptor (FXR) signaling pathway (AID 743217; active = well fitted inhibition curve with a large enough effect in the signal ratio in the repeat runs, not every such curve was filed as active; the % refers to the signal ratio). In a few lines: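 HEK 293T FXR-UAS-bla, 5000 cells/well; compound + CDCA 50 uM final; 16 h, 37 °C; B/G FRET substrate 2 h RT; fluorescence.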
Assay [16] is described as follows: qHTS assay to identify small molecule agonists of the farnesoid-X-receptor (FXR) signaling pathway - cell viability counter screen (AID 743218). Note: nearly all actives have a fitted effect of over 45% in size. Note: potency is the fitted concentration of half-maximal effect. Put shortly:
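HEK 293T FXR-bla cells; 5 h pre-incubation, 16 h compound exposure at 37 C; LiveBLAzer substrate 2 h RT, then CellTiter-Glo 30 min RT, luminescence.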

For assay [17], the target named is Bile acid receptor (Homo sapiens) (UniProt Q96RI1). Description: qHTS assay to identify small molecule agonists of the farnesoid-X-receptor (FXR) signaling pathway (AID 743220; active = well fitted activation curve with a large enough effect in the signal ratio in the repeat runs, not every such curve was filed as active; the % refers to the signal ratio). In a few lines: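 Beta-lactamase reporter under UAS control in GeneBLAzer FXR HEK 293T cells (5000/well) measured with LiveBLAzer FRET substrate after 2 h at room temperature. Compound exposure lasted 16 h at 37C.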
Bile acid receptor (Homo sapiens), sequence (Q96RI1 whole entry, looked up): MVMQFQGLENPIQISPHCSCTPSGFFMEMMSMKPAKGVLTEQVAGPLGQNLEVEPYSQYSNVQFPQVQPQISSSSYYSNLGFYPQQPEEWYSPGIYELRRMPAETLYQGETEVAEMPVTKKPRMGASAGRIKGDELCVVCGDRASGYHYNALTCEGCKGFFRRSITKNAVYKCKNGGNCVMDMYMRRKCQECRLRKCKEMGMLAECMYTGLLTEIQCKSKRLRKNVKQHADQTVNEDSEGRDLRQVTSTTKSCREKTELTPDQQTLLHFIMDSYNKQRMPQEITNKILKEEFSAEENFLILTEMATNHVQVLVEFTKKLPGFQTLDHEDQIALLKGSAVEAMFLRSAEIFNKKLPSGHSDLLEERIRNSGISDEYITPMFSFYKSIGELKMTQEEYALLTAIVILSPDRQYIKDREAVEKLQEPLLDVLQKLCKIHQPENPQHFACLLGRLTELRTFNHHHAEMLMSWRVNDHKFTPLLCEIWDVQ

Assay [18] is described as follows: qHTS assay to identify small molecule antagonists of the farnesoid-X-receptor (FXR) signaling pathway - cell viability counter screen (AID 743221; active = well fitted cell-killing curve with a large enough effect in the repeat runs, not every such curve was filed as active; note: nearly all actives have a fitted effect of over 50% in size). Put shortly:
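Quantitative HTS of the Tox21 10K library run in parallel with the beta-lactamase reporter read. HEK 293T cells carrying a UAS-driven bla reporter got compound and 50 uM CDCA (final) for 16 h; ATP-based luminescence followed.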

The target of assay [19] is Vitamin D3 receptor (Homo sapiens) (UniProt P11473). In words: qHTS assay to identify small molecule agonists of the vitamin D receptor (VDR) signaling pathway (AID 743222; calls by dose curve). Put shortly: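 VDR-bla cells, 2,000/well; 4 h preincubation 37C; cpd (DMSO) 16 h; LiveBLAzer B/G substrate 2 h RT; fluorescence intensity read.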
Vitamin D3 receptor (Homo sapiens), sequence (P11473 whole entry, looked up): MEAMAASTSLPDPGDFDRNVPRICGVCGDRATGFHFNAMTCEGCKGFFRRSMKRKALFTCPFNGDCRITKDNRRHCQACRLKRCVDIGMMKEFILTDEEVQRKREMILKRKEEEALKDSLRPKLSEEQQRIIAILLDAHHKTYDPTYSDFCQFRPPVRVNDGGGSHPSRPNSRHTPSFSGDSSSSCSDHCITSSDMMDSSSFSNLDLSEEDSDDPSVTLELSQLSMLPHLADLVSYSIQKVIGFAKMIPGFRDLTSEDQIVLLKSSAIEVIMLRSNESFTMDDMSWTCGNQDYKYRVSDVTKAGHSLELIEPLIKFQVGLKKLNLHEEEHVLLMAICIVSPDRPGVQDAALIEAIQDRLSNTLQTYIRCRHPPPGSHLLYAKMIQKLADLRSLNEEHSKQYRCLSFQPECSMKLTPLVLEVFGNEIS
Assay [20] shares this target. Description: qHTS assay to identify small molecule antagonists of the vitamin D receptor (VDR) signaling pathway (AID 743223; active = well fitted inhibition curve with a large enough effect in the signal ratio in the repeat runs, not every such curve was filed as active; the % refers to the signal ratio). In a few lines: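 Fluorescence from LiveBLAzer B/G FRET substrate, read after 2 h at room temperature, reflects beta-lactamase reporter activity in VDR-bla cells treated 16 h at 37C with compounds and agonist 1alpha,25-dihydroxyvitamin D3 (3 nM final).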

Peroxisome proliferator-activated receptor delta (Homo sapiens), sequence (Q03181 whole entry, looked up): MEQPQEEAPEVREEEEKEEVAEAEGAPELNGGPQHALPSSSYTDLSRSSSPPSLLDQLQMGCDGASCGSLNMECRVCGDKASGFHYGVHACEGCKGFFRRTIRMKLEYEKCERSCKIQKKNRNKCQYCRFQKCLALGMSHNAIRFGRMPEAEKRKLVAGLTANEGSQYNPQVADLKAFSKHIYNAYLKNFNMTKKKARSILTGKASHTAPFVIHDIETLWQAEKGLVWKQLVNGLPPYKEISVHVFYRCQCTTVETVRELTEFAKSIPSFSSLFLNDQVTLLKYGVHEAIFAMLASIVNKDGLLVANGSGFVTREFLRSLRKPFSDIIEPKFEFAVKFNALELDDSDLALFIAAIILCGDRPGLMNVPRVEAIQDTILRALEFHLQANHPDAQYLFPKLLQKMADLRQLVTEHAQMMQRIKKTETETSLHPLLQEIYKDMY

As for `Cc1cc(=O)[nH]c(C(C)C)n1`, the Potency entry in assay [1], in assay [2], in assay [3], in [5], in [6] and in [7] was “inactive” each time. The Potency entry in assay [8], in assay [9], in assay [11], in assay [13], in [16] and in [18] was “inactive” throughout. In addition, the Potency entry in assay [19] and in [20] was “inactive” in each case. Further, the outcome in assay [4], in assay [10], in assay [12], in assay [14], in assay [15] and in assay [17] was inactive.
On to `CC(C)(N=C=O)c1cccc(C(C)(C)N=C=O)c1`, for which the Potency result in [1], in assay [2], in assay [3], in [5], in assay [6] and in [7] was “inactive” throughout. In addition, the Potency entry in [8], in assay [9], in assay [11], in assay [13], in assay [18] and in assay [19] was “inactive” throughout. Further, the Potency result in [20] was “inactive”. Further, the result in [4], in [10], in assay [12] and in assay [14] was inactive.
`CCCCCCC(C)(C)S`: the Potency result in assay [1], in assay [2], in [3], in assay [5], in assay [6] and in assay [7] was “inactive” each time. Moreover, the Potency entry in assay [8], in [9], in [11], in assay [13], in assay [16] and in [18] was “inactive” in each case. In addition, the call in [4], in assay [10], in [15] and in assay [17] was inactive.
Regarding `OC1CCCC1`, the Potency entry in assay [1], in assay [2], in assay [3], in [5], in assay [6] and in assay [7] was “inactive” throughout. In addition, the Potency result in assay [8], in assay [9], in [11], in assay [13], in assay [16] and in assay [18] was “inactive” each time. The Potency result in [19] and in assay [20] was “inactive” throughout. In addition, the call in [4], in assay [10], in assay [12] and in [14] was inactive.
As to `COCC(C)O` (stereo not drawn), the Potency result in assay [1], in assay [2], in [3], in [5], in [6] and in assay [7] was “inactive” each time. Further, the Potency result in assay [8], in assay [9], in assay [11], in assay [13], in assay [16] and in [18] was “inactive” each time. The Potency result in assay [19] and in assay [20] was “inactive” throughout. For the same compound, in assay [4], the outcome was inactive.
In the case of `CCCCCCOC(C)=O`, the Potency result in assay [1], in assay [2], in [3], in assay [5], in assay [6] and in assay [7] was “inactive” throughout. For the same compound, the Potency entry in assay [8], in [9], in assay [11], in assay [13], in assay [18] and in [19] was “inactive” throughout. In addition, the outcome in assay [4], in assay [12], in assay [14], in assay [15] and in [17] was inactive. The Potency result in [16] is “inactive and 24.5 µM (active)”.
Take `C=C(C)C(=O)OCCC[Si](OC)(OC)OC`: the Potency entry in assay [1], in assay [2], in [3], in [5], in assay [6] and in [7] was “inactive” each time. In addition, the Potency result in assay [8], in [9], in assay [11], in [13], in assay [16] and in assay [18] was “inactive” throughout. Moreover, the compound was called inactive in assay [4], in assay [10], in assay [12] and in assay [14].
On to `CS(=O)(=O)c1ccc([C@@H](O)[C@@H](CO)NC(=O)C(Cl)Cl)cc1`, for which the Potency result in assay [1], in [2], in assay [3], in assay [5], in [6] and in assay [7] was “inactive” throughout. Also, the Potency result in assay [8], in assay [9], in assay [11], in assay [13], in assay [16] and in assay [18] was “inactive” throughout. The Potency result in [19] and in assay [20] was “inactive” in each case. For the same compound, the compound was classed as inactive in assay [4], in assay [10], in assay [12] and in assay [14].
